Only some compounds are listed: those with a hit (about 6.9% of all), similar ones and a draw of the others.
MPTP block = blocks calcium-induced mitochondrial swelling | inhibition, % at 10 µM | isolated mouse mitochondria, Ca2+ swelling absorbance, 30 min | hit rate 1.4% among 360,000;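 active means inhibition of 50% or more, scaled per plate between neutral and stimulator controls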
GRIN3A LBD mod = NR3A (human) ligand-binding domain modulation. Tm shift relative to glycine control, % at 25 µM. NR3A LBD differential scanning fluorimetry, Tm shift; 0% = protein alone, 100% = glycine-bound protein. AID 1259313. hit rate 2.5% among 340,000;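 active means melting temperature shift of at least 10% of the positive control shift, at one fixed dose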
SKKanGAS inh = inhibitors of SKKanGAS S. pyogenes growth in kanamycin (SK-promoter or general growth effect). BacTiter-Glo, 6 h. inhibition, % at 7.5 µM. hit rate 1.3% among 300,000;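 active means mean replicate score, as percent of positive control median, at least 50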;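 further: strain carries kanamycin resistance gene driven by streptokinase promoter and grows in 40 µg/ml kanamycin; loss of luminescence reflects streptokinase promoter inhibition or plain growth inhibition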
Mdm2 MdmX PPI = disrupts the human Mdm2-MdmX interaction. O15151+Q00987. SaOS-2 split-luciferase Mdm2/MdmX complementation, luminescence. inhibition, % at 8 µM. hit rate 3% among 330,000;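 active means inhibition of at least 50% at 8 µM in the primary screen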
CSC inhib = cancer stem cell inhibition. cancer stem cell-like cells viability, luminescence. inhibition, % at 7.5 µM. hit rate 1.1% among 300,000. AID 2717; in the data active means inhibition above about 75%; tested in HMLE shEcad cells
Beta apoptosis = blocks beta cell apoptosis; protection from apoptosis, % (no concentration beside the values); INS-1E cytokine-induced death, ATP luminescence, 48 h; percent of positive-control rescue, neutral wells zero; hit rate 0.8% among 300,000;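 active means Every replicate reaches about 75%, or at least half do and their mean reaches it too, limit read from the data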;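 further: higher means more ATP so stronger rescue from cytokine killing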
Mdm2-MdmX conf = confirmation of human Mdm2/MdmX interaction inhibitors; shares compounds with Mdm2 MdmX PPI; Mdm2-MdmX binding, luminescent assay; inhibition, % at 8 µM; hit rate 55% among 10,000; in the data active means inhibition above about 40%
FLuc counter = inhibits full-length luciferase, flagging false Mdm2/MdmX hits; shares compounds with Mdm2 MdmX PPI; SaOS-2 full-length luciferase counterscreen, luminescence; inhibition, % at 8 µM; hit rate 77% among 6,200; AID 504607;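 active means mean inhibition at 8 µM reaching about 37%, which flags the compound as non-specific, limit read from the data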;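 further: p53-null SaOS-2 cells with luciferase driven by a doxycycline-inducible promoter; compound on cells about two nights before reading with doxycycline added after day one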
Hits are given with their value; i = inactive; nt = no result given.

SMILES	MPTP block	GRIN3A LBD mod	SKKanGAS inh	Mdm2 MdmX PPI	CSC inhib	Beta apoptosis	Mdm2-MdmX conf	FLuc counter
C=CCC[C@@H](Cc1ccc(F)cc1)C(=O)OC[C@@H](Cc1c[nH]c2ccccc12)NC(=O)[C@H](CC=C)CC(=O)N[C@H](CO)Cc1ccccc1	i	i	nt	75.8	nt	i	i	nt
CCN(CC)C(=O)[C@H]1C[C@H](CC(=O)NC/C=C(\C)CCC=C(C)C)C(=O)N2CCc3c([nH]c4cc(CCC(=O)N(C)C)ccc34)[C@]12C	i	i	nt	68	nt	nt	i	nt
O=S(=O)(c1cccs1)N1CCN(c2ccnc3cc(Cl)ccc23)CC1	i	i	i	57.4	nt	nt	i	nt
O=C1C=C(Nc2ccc(Cl)cc2Cl)CC(c2ccco2)C1 (stereo not given)	i	i	i	50.6	i	i	53.2	62.1
NC(=O)[C@H]1CC2(CC(c3cccc(NC(=O)COc4ccc(Cl)cc4)c3)=NO2)CN1C(=O)C(c1ccccc1)c1ccccc1 (stereo not given in full)	i	11	i	60	i	i	i	nt
CC(/C=C/c1ccc2c(c1)OCO2)=N/NC(=O)c1ccncc1	i	i	i	i	nt	nt	nt	nt
CCN1CCN(Cc2ccc(NC(=O)c3ccc(C)c(NC(=O)c4c[nH]c5cc(C(F)(F)F)ccc5c4=O)c3)cc2C(F)(F)F)CC1	i	i	92	100	105	99	100	52
NNc1nc2sc3c(c2c(=O)n1C1CCCCC1)CCN(Cc1ccccc1)C3	i	i	i	55	i	i	i	nt
OCCNCc1cc(Br)ccc1OCc1ccc(Cl)cc1	i	i	i	i	nt	i	nt	nt
Cc1onc(-c2ccccc2)c1C(=O)NCc1ccco1	i	i	i	i	i	i	nt	nt
COc1cccc(-c2nnc3n2N=C(C(C)(C)C)CS3)c1	i	i	i	85	i	i	99	51
CCc1nnc(NS(=O)(=O)c2ccc(NCc3cc(Cl)ccc3O)cc2)s1	i	i	i	i	nt	i	nt	nt
O=C(COc1ccccc1[N+](=O)[O-])Nc1ccc(NC(=O)c2cc3ccccc3o2)cc1	i	12	i	54	i	i	i	71
Cc1ccccc1C(=O)c1cccn1CC(=O)NCCCN1CCCCC1	i	i	i	i	nt	i	nt	nt
Cc1ccc(S(=O)(=O)NCCC(=O)OCC(=O)NCCc2ccccc2)cc1C	i	i	i	i	i	i	nt	nt
CC(C)=CCC/C(C)=C/CNC(=O)C[C@H]1C[C@H](C(=O)N2CCOCC2)[C@@]2(C)c3[nH]c4ccc(Cl)cc4c3CCN2C1=O	i	i	nt	88	nt	nt	i	nt
COc1ccc(/C=C2\SC(=S)N(CCC(=O)NCCc3ccc(O)cc3)C2=O)cc1	i	15	i	79	i	i	71	i
Clc1ccc(-c2nnc(Sc3nc4ccccc4o3)c3ccccc23)cc1	i	i	i	61	i	i	i	nt
Cc1ccc2[nH]c3c(c2c1)CCCC3NC(=O)CCl (stereo not given)	i	i	i	80.4	i	i	i	i
CCC(=O)Nc1ccc(Nc2nc(C)c([N+](=O)[O-])c(Nc3ccc(NC(=O)CC)cc3)n2)cc1	i	i	66	64	i	nt	74	80
CCC(=O)Nc1cccc(C2=NOC3(C2)C[C@@H](C(N)=O)N(C(=O)C(c2ccccc2)c2ccccc2)C3)c1 (stereo not given in full)	i	i	i	i	i	i	nt	nt
O=C(NCCc1c[nH]c2ccccc12)C(=O)NCC1OCCN1S(=O)(=O)c1ccc(Cl)cc1 (stereo not given)	i	i	i	51	i	i	49	37
CC(=O)N(c1cccc(Br)c1)c1nc(C)cc(C)c1C#N	i	i	i	i	i	i	nt	nt
CC(NC(=O)[C@H](C)NC(=O)[C@@H]1CSC2c3ccccc3C(=O)N21)c1ccccc1 (stereo not given in full)	i	i	i	i	i	i	nt	nt
COCCCNC(=O)/C=C1\Sc2ccccc2N(Cc2ccccc2F)C1=O	i	i	i	88	i	i	53	38
SMILES	MPTP block	GRIN3A LBD mod	SKKanGAS inh	Mdm2 MdmX PPI	CSC inhib	Beta apoptosis	Mdm2-MdmX conf	FLuc counter
COc1ccc(CNC(=O)C2CCC(CNc3c(N4CCC(C)CC4)c(=O)c3=O)CC2)cc1 (stereo not given)	i	i	i	i	i	i	nt	nt
CC(=O)Nc1sc2c(c1-c1nc3ccccc3s1)CN(C(C)C)CC2	i	i	nt	98.7	nt	96.7	93.5	56.6
O=C(COC(=O)c1cc(Cl)nc(Cl)c1)Nc1ccc(Cl)c(S(=O)(=O)N2CCOCC2)c1	i	i	nt	i	i	i	nt	nt
CCOC(=O)c1cc(-c2ccccc2)sc1NC(=O)C(C)OC(=O)c1cccc(S(=O)(=O)N(C)C)c1 (stereo not given)	i	i	i	i	i	i	nt	nt
Cc1nc(Nc2ccc(C(=O)O)cc2)nc(Nc2ccc(C(=O)O)cc2)c1[N+](=O)[O-]	i	i	i	i	i	i	nt	nt
CC(/C=N/NC(=O)c1nnn(-c2nonc2N)c1CN1CCCCC1)=C\c1ccccc1	i	i	i	i	i	i	nt	nt
CC(C)(C)c1ccc(OCC(=O)NCCN2CCOCC2)cc1	i	i	i	i	i	i	nt	nt
COc1ccc2nccc(C(N)=O)c2c1	i	i	i	i	i	i	nt	nt
Cc1ccc(-c2nn3c(-c4ccco4)nnc3c3ccccc23)cc1S(=O)(=O)NCC1CCCO1 (stereo not given)	i	i	i	53	i	i	i	68
O=C(COC(=O)C1CCN(c2ccc(C(F)(F)F)cn2)CC1)Nc1cccc(F)c1	i	11.5	i	i	i	i	nt	nt
COc1ccc(-n2c(C)c(C(C)=O)c3cc(O)ccc32)cc1	i	i	i	93	nt	nt	83	54
CC(=O)Nc1ccc(S(=O)(=O)NCCC(=O)OC(C)C(=O)NC2(C#N)CCCCC2)cc1 (stereo not given)	i	i	nt	i	nt	nt	nt	nt
Cc1cnn(-c2cc(N/N=C/c3ccccc3F)ncn2)c1	i	i	i	64.2	i	i	i	nt
COc1cc(NS(=O)(=O)c2ccc(N/C=C\C(=O)c3ccc(F)cc3)cc2)nc(OC)n1	i	i	i	i	i	i	nt	nt
OC1c2c(F)cccc2N=C2CCCCCN21 (stereo not given)	i	nt	nt	nt	nt	nt	nt	nt
Cc1ccc(N/N=C2\CC(=O)c3ccccc32)cc1Cl	nt	nt	i	57.9	76.8	i	i	nt
COc1ccc2c(c1)[nH]c(=O)c1sc3ccccc3c12	i	i	i	60.3	i	i	i	nt
CCC(=O)N/C(N)=N/c1nc(C)c2cc(OC)ccc2n1	i	i	i	62.3	i	i	41.0	60.6
COc1cccc(/C=C(/C(=O)OCC(N)=O)c2ccccc2)c1	i	i	i	i	i	i	nt	nt
CCOC(=O)C(C)(C)N(Cc1ccc(C)cc1)S(=O)(=O)c1ccc(Cl)c([N+](=O)[O-])c1	i	i	i	96.0	i	i	65.5	70.7
